Percent Effect data for 31 molecules are collected here from ChEMBL document CHEMBL3988442, “University of Dundee, Small-Polar-MMV Screening Library” (2021).

Screen size: about 69,000 compounds; about 420 (0.61%) showed an effect of 50% or more. Shown is part of a subset that was picked to be rich in strong results.

This assay has as its target T1, Histidine--tRNA ligase (Leishmania infantum) (UniProt A4I591).
T1 sequence (whole entry): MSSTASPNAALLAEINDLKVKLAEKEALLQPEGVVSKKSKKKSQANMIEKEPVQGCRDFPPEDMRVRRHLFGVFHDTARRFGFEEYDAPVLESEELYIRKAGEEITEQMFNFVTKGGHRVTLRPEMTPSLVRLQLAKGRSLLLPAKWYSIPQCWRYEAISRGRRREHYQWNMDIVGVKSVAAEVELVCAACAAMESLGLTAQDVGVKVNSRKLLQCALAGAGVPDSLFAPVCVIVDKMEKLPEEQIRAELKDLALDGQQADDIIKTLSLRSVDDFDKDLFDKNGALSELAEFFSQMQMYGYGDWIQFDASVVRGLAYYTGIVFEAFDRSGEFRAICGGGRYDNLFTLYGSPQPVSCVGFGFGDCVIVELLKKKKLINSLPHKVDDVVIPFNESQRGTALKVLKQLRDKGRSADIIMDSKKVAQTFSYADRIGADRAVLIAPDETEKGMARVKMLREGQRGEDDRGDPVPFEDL
The experiment in a line: Leishmania infantum Histidine tRNA synthetase (LdHisRS). The arrangement: scale not given: in the data most compounds retested in dose-response had high values. As to conditions: 30 µM. It is filed as functional.
On to `Cc1nc2c(c(N3CCN(c4ncccc4C(N)=O)CC3)n1)CCNC2`, for which the Percent Effect was 12.9%.

For `CC(C)NC(=O)c1sc2ccccc2c1[C@H]1CC[C@H](CN)CC1`, the Percent Effect was 8.45%.

Consider `COCc1nc2cc(NCc3csc(C)n3)ccc2o1`, for which the Percent Effect was found to be 29.5%.

Take `O=C(NCc1cccs1)[C@@H]1CC[C@@H]2[C@@H](CCN2c2ncccn2)O1`: the Percent Effect is 17.9%.

In the case of `O=C(Nc1ccc(CCN2CCSCC2)cc1)NC1CC1`, the Percent Effect amounted to 16.4%.

On to `CC(C)(C)c1cc(NC(=O)CN2CCn3c(nnc3C3CC3)C2)on1`, for which the Percent Effect is 1.79%.

For `COCCOCC(=O)N1C[C@@H]2CC[C@H](Oc3ccccc3)[C@@H]2C1`, the Percent Effect worked out at 26.3%.

Take `CN(C)C[C@@H]1C[C@@H]2CN(C(=O)c3ccoc3)CC[C@@H]2N1CC1CC1`: the Percent Effect stood at 7.32%.

With `Cc1cnc(C(=O)N2C[C@H]3CC[C@@H]2CN(c2cnccn2)C3)cn1`, the Percent Effect worked out at 18.6%.

On to `O=S(=O)(C1CC1)N1CCO[C@H]2[C@H](OCC3CC3)CC[C@@H]21`, for which the Percent Effect was 5.56%.

`CNc1nc2c(s1)C(c1ccccc1Cl)CC(=O)N2` (stereo unspecified): the Percent Effect is 57.5%.

Turning to `O=C(Cn1ccc2sccc2c1=O)NCc1ccc(F)cc1`, the Percent Effect was 5.43%.

With `CCC1=N[C@@]2(CC[C@@H]3CN(Cc4ccc(F)cc4)C[C@@H]32)C(=O)N1C`, the Percent Effect is 8.18%.

On to `O=C([C@H]1COC[C@H]2CN(c3ncc(F)cn3)C[C@H]21)N1CCOCC1`, for which the Percent Effect came to 1.71%.

On to `COc1cc(CNCCc2cnn(C)c2)cc2c1OCCO2`, for which the Percent Effect amounted to 24.8%.

As to `Cc1ccc(CN2CC[C@H]3C(=O)N(Cc4cccnc4)CCO[C@H]3C2)o1`, the Percent Effect came out at 5.88%.

As for `COCc1nc2cc(NCc3cc[nH]n3)ccc2o1`, the Percent Effect is 106%.

Turning to `Cn1ccnc1Sc1ccc(S(N)(=O)=O)cn1`, the Percent Effect is 10.3%.

With `O=C1CCCC2=C1C(c1cccc(F)c1F)Nc1nonc1N2` (stereo unspecified), the Percent Effect worked out at 6.25%.

As to `CC(C)N1CCN2C(=O)N(C3CCCCC3)C[C@H]2C1`, the Percent Effect stood at 18.9%.

In the case of `COc1cc2c(nn1)CCN(Cc1noc(-c3ccccc3)n1)C2`, the Percent Effect was 24%.

On to `Cc1csc(N2CCN(C(=O)CCC(=O)c3ccc(C)s3)CC2)n1`, for which the Percent Effect was 50%.

For the molecule `COc1cc(C)ccc1OCCN1CC[C@@]2(O)CCNC[C@H]2C1`, the Percent Effect came out at 12.3%.

Regarding `c1cncc(NCCNC2CCSC2)c1` (stereo unspecified), the Percent Effect amounted to 62.9%.

As for `CC(C)NC(=O)[C@@H]1CCO[C@@H]2CCN(c3ncccn3)C[C@@H]21`, the Percent Effect was found to be 11.1%.

Regarding `CC1=C(C#N)C(=O)NC(=O)/C1=C\c1c(C)nn(-c2ccc(C)cc2)c1O`, the Percent Effect is 70.1%.

As to `Cc1nc(CN(C)C2CCN(Cc3ccc4ccccc4n3)C2)no1` (stereo unspecified), the Percent Effect was 53.1%.

Regarding `c1cc2nccc(CC3CCCN(C4CCOCC4)CC3)c2cn1` (stereo unspecified), the Percent Effect is 22.7%.

On to `O=C(NCc1ccco1)[C@H]1CC[C@@H]2[C@@H](CCN2Cc2cccnc2)O1`, for which the Percent Effect is 23.3%.

As to `COc1cccc(CNCc2ccnc(N3CCOCC3)c2)c1OC`, the Percent Effect is 7.14%.

With `CCC1=N[C@@]2(CC[C@@H]3CN(S(C)(=O)=O)C[C@@H]32)C(=O)N1CC(C)C`, the Percent Effect was 7.96%.
